Compounds without any hit were thinned out: in the full panel of roughly 83,000, 20% have a hit.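 Plates (96-well) were seeded with cells, treated with compound at one concentration, and incubated for 48 hours before percent growth was determined.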 Values without a mark were called inactive. The source made the active and inactive calls. How the source made its calls: active means growth percent below 10; inactive means the rest.
System: MDA-MB-468 breast
Assay: NCI-60 one-dose screen, 48 h (100 = growth as untreated, 0 = no growth, -100 = all killed)
Conditions: 10 µM unless noted

First: COc1ccc(C2C(C#N)=C(N)Oc3c2sc2c(F)cccc32)cc1 (stereo not given)
Second: CCOC(=O)C1=C(c2ccccc2)N=C2SC=C(c3ccc(Cl)cc3)N2C1c1ccc(Cl)cc1 (stereo not given)
The growth of the first is lower: 40.6% for the first, 41.3% for the second.

First: O=C(/C(=C/c1ccc([N+](=O)[O-])cc1)SCc1ccccc1)c1ccc(Cl)cc1
Second: C=C1c2nc3ccccc3n2C=C(c2ccc(Cl)cc2)N1Cc1ccccc1
The growth of the first is higher: 70.4% for the first, 59.1% for the second.

Compared with O=C(NC(Cc1ccc(O)cc1)C(=O)N=Nc1c(O)[nH]c2ccccc12)c1ccccc1 (stereo not given), Cn1c(SC(C(=O)Nc2ccc(F)cc2)c2ccccc2)nc2ccccc2c1=O (stereo not given) is lower in growth: 109% for the first, 99.6% for the second.

First: Cc1ccccc1NC(=O)Oc1ccc(Cl)cc1C(=O)c1ccccc1
Second: CS(=O)(=O)Nc1ccc([N+](=O)[O-])cc1Oc1ccccc1
The growth of the first is lower: 88.2% for the first, 100% for the second.

Going from O=C(O)c1cc([N+](=O)[O-])ccc1Br to CCc1c(C(=O)Nc2ccc3ccccc3c2)[nH]c(C)c1C(C)=O, the growth falls from 96.5% to 83.7%.

First: C=C(C)[C@@H]1C[C@@H]2Cc3cc(F)ccc3N1O2
Second: Cn1cc(-c2ccc3c(c2)ncn3-c2ccc(CC(=O)Nc3cc(C(C)(C)C)on3)cc2)cn1
The growth of the first is higher: 104% for the first, 35.5% for the second.

Going from CCCCCCCCCCCCCCCCCC1=NCCN1CCO to CCCCSc1ccc2nc(-c3ccc(OCCCN=C(N)N)cc3)cn2c1, the growth falls from 102% to 35.6%.

Going from c1ccc2cc(C[n+]3ccn(CCCCCCn4cc[n+](Cc5ccc6ccccc6c5)c4)c3)ccc2c1 to O=C(NCCCl)Nc1ncccc1OCc1ccccc1, the growth rises from 10.1% to 104%.

Going from CC(C)CC1NC(C)(C)CO1 (stereo not given) to CN1C(=O)N(C)C2Nn3c(s/c(=C\c4ccccn4)c3=O)=NC21 (stereo not given), the growth falls from 108% to 95.6%.

COc1ccc([C@@H]2c3[nH]c4ccccc4c3C[C@H]3C(=O)N(C4CCN(CC5CCCCC5)CC4)CC(=O)N23)c(OC)c1 was tested, and the growth was 58.7%.

For COc1cc(C(C)n2cc(-c3ccccc3)nn2)ccc1OC1CCCCC1 (stereo not given), the growth was 8.89% (active).
CC(C)[C@H]1COC(=O)N1[C@@H]1C(=O)N([C@@H](CCC(=O)N2CCN(C3CCCC3)CC2)C(=O)N[C@@H]2CCCc3ccccc32)[C@@H]1/C=C/c1cccc(Cl)c1 was tested, and the growth was -11.4% (active).
With C/C(=N/Nc1nc2ccccc2n1C)c1ccccn1 the growth was -41.9% (active).
C=C1C(=O)O[C@H]2[C@H]1CC/C(COC(=O)NCc1cccc(OC)c1)=C\CC[C@@]1(C)O[C@@H]21 was tested, and the growth was -13.2% (active).
With O=C1C(Cl)=C(SC2=NCCN2)C(=O)c2ccccc21 the growth was 0.366% (active).
With CCc1cccc2c3c(sc12)C(c1ccc(Cl)cc1)C(C#N)=C(/N=C/c1ccc(Cl)cc1)O3 (stereo not given) the growth was -16.3% (active).

Source: PubChem BioAssay (NCI)
